E coli Lon inh: inhibitors of E. coli Lon protease | purified E. coli Lon protease, fluorescence polarization | inhibition, % at 7.94 µM | 360,000 compounds, 0.42% hits | AID 602123; in the data active = inhibition above about 13%, passing the limit was not always enough;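 also: 0% = enzyme with probe and DMSO and 100% = no enzyme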
Keap1 Nrf2 FP: Keap1-Nrf2 (human) interaction inhibition | Q14145 | Keap1 Kelch-Nrf2 peptide fluorescence polarization, 1536-well | inhibition, % at 9.4 µM | 340,000 compounds, 0.15% hits | AID 504523; in the data active = inhibition above about 12%;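 also: human Keap1 Kelch domain with fluorescein labeled Nrf2 9mer peptide probe; 0% = neutral control wells and 100% = peptide positive control; higher means more block of Keap1 binding to Nrf2 peptide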
Target sequence (Q14145 whole entry, looked up, the tested form may be a part): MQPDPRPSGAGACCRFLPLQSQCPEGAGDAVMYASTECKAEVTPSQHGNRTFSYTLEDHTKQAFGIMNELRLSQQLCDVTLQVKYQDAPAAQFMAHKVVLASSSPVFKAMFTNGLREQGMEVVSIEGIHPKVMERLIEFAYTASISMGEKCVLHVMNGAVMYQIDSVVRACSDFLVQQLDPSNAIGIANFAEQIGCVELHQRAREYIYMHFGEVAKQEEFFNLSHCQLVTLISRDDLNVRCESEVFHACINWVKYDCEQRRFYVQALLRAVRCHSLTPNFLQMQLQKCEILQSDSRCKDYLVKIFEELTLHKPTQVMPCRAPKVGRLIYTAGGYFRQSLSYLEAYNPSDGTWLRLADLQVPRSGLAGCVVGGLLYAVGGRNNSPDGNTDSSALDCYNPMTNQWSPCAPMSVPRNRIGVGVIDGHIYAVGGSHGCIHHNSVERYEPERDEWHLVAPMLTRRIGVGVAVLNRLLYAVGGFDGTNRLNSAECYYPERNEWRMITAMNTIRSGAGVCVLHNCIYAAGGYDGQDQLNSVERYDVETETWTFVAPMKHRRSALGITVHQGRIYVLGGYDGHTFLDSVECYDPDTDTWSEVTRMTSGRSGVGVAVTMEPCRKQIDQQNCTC
RTF Ca sens inh: cardiac RTF calcium desensitization | inhibition, % at 7.15 µM | AID 493244 | IANBD-labeled cardiac RTF, Ca2+ fluorescence | 340,000 compounds, 0.12% hits;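 active = inhibition above the mean inhibition of all tested compounds plus 3 SD, cut at about 17% in these data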;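 also: assay run at fixed EC70 calcium of 1.6 mM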
cardiac RTF act: cardiac RTF calcium sensitization; P19429+P45379; IANBD-labeled TnC RTF fluorescence at EC20 calcium; 0% EC20 calcium, 100% full calcium; activation, % at 7.2 µM; 340,000 compounds, 0.24% hits;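 active = activation above the mean over all tested compounds plus 3 SD, cut at about 30% in these data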;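 also: rise in fluorescence read as greater calcium sensitivity of cardiac thin filaments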
EBV gp42 block: inhibitors of Epstein-Barr virus glycoprotein 42 | 220,000 compounds, 0.42% hits | inhibition, % (tested at 21.74 µM) | Fluorescence polarization binding assay, mP read-out | AID 1085 | Q1HVG2; in the data active = inhibition above about 50%
C-LANA FP: KSHV C-LANA DNA binding inhibition; inhibition, % at 9 µM; 340,000 compounds, 0.078% hits; MBP-C-LANA/FAM-LBS DNA binding, fluorescence polarization;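 active = highest replicate inhibition at or above 60% at 9 µM, even if other replicates fall short; inactive = all replicates below 60% inhibition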;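 also: 0% = neutral control wells and 100% = 4 µM acridine orange control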
* marks the source's active call; other numbers are inactive results; i = inactive; u = inconclusive; x = no result given. Hits are enriched below; roughly 0.98% of the tested compounds scored in any of these assays.

SMILES	E coli Lon inh	Keap1 Nrf2 FP	RTF Ca sens inh	cardiac RTF act	EBV gp42 block	C-LANA FP
O=C(CCCC(=O)c1ccccc1)NCc1ccccc1	1.9	-1.7	-3.0	-2.4	x	2.6
O=C(c1coc(=O)c(Br)c1)N1CCC(C(O)(c2ccccc2)c2ccccc2)CC1	-3.4	-0.2	-2.5	3.6	-2.7	0.0
CCOC(=O)c1c(-c2ccccc2)csc1NC(=O)/C(C#N)=C\c1ccc(O)c(OC)c1	i	-7.2	-63.6	39.8*	x	-1.1
COc1ccc(SCCN2CC[C@@H](C(C)(C)C)CCC2=O)cc1	-7.0	3.5	-3.5	-1.3	x	1.4
CCc1ccc(C(C#N)=CC=Cc2ccccc2)cc1	4.0	x	x	x	x	x
N#C/C(=C\c1coc2ccc(O)cc2c1=O)C(=O)Nc1nc2ccccc2s1	-409.4	-111.0	i	313.1*	47.5	-1.2
O=C(Nc1nc2ccccc2s1)c1cccc(S(=O)(=O)N2CCc3ccccc32)c1	-11.8	1.6	-1.5	3.6	-24.9	2.1
O=C(NCc1ccco1)c1c2c(nc3ccccc13)CCC2	-7.7	4.4	7.4	-1.3	61.9*	3.3
O=c1cc(-c2ccccc2Cl)oc2ccc([N+](=O)[O-])c(O)c12	6.5	-5.0	-3.8	-4.7	8.9	0.0
N#CC(c1nc2ccccc2nc1N1CCCC1)S(=O)(=O)c1ccccc1 (configuration not stated)	-2.4	-2.7	-30.7	12.3	102.5*	2.3
COC(=O)[C@@]1(Cc2ccc(F)cc2)[C@H]2c3cc(C(=O)N4CCCC4)n(C)c3C[C@H]2CN1C(=O)c1ccccc1	6.1	x	x	x	x	x
CCCCOc1ccc2c(c1)/C(=C(\C(Cl)=C(Cl)Cl)[N+](=O)[O-])N2	1.2	3.0	6.4	-2.2	56.4*	4.2
O=C(CSc1nc2ccccc2c(=O)n1-c1ccc(F)cc1F)NC1CCS(=O)(=O)C1 (configuration not stated)	3.5	x	x	x	x	x
CCc1c(C(=O)NNC(=O)Nc2ccc3c(c2)OCO3)csc1C	14.2	0.8	-3.5	2.3	x	-2.3
CN(Cc1cccs1)C(=O)c1ccc(Cl)c(S(=O)(=O)N2CCCCCC2)c1	14.4	-5.7	-1.0	2.2	x	-1.5
CN1C2CCC1/C(=C/c1cccn1C)C(=O)/C2=C\c1cccn1C	-148.5	-262.1	-289.7	367.2*	-194.3	-77.7
COc1cc(OC)c(OC)cc1NC(=O)CC1COc2ccccc2O1 (configuration not stated)	2.9	0.8	-1.4	1.2	-14.6	-0.8
CC(C)C[C@H]1CN(CCCC[C@@H]2CNC(=O)C(=O)N2CCc2ccccc2)C(=O)C(=O)N1CCc1ccc(O)cc1	-4.5	x	x	x	x	x
O=C(N=Nc1c(O)[nH]c2ccc(Br)cc12)c1ccco1	-19.0	x	x	x	x	x
Cc1nn(-c2ccccc2)c2c1C(c1ccc(O)c(O)c1)N1C(=N2)C(Nc2ccccc2)=Nc2ccccc21 (configuration not stated)	3.0	-4.1	3.0	6.8	84.9*	2.1
O=C1C=C(N2CCN(c3ccccn3)CC2)C(=O)c2c(O)ccc(O)c21	13.2	-2.9	3.0	5.7	x	1.5
COc1ccc(CN(C)C(=O)CNC(=O)c2sc3ccccc3c2Cl)c(OC)c1	-14.5	x	x	x	x	x
Cn1c2c(sc1=O)CCC2	9.6	1.9	3.1	0.5	x	4.0
O=C1c2ccccc2C(c2nnnn2-c2ccc3c(c2)OCCO3)N1Cc1ccc(F)cc1 (configuration not stated)	1.8	x	x	x	x	x
COc1ccc(CC2(CO)CCN(Cc3cccc4nccnc34)CC2)cc1	1.0	5.5	-8.6	2.2	-0.3	0.8
SMILES	E coli Lon inh	Keap1 Nrf2 FP	RTF Ca sens inh	cardiac RTF act	EBV gp42 block	C-LANA FP
CCCCn1cnc2c(SCc3ccc(Br)cc3)nc(N)nc21	-4.9	3.1	-3.7	-7.1	x	1.5
O=C(Nc1ccc(Cl)cc1)Nc1nnc(-c2ccncc2)s1	3.2	2.8	-15.7	3.4	77.2*	0.4
O=C(NC1CCCCC1)NS(=O)(=O)c1ccc2c(c1)CCC2	-4.6	-1.5	-0.1	-0.9	x	-1.0
NC(=S)n1[nH]c(-c2ccc([N+](=O)[O-])cc2)c(N=Nc2cccc(Cl)c2)c1=O	1.6	-2.7	2.7	-3.0	100.2*	0.3
CCC(=O)c1ccc(OCC(=O)Nc2cccc(S(=O)(=O)N3CCCCCC3)c2)cc1	5.0	-6.6	13.4	-5.5	x	-0.1
COc1cccc(S(=O)(=O)N(C)C[C@H]2OCc3cn(nn3)CCCC(=O)N([C@@H](C)CO)C[C@@H]2C)c1	-2.3	x	x	x	x	x
O=C(COc1ccccc1)Nc1cccc(-c2ccc(N3CCOCC3)nn2)c1	-0.1	2.8	-1.2	-3.6	x	-1.0
Cn1ncc(Cl)c1C(=O)Nc1cccc(Cl)c1	-0.4	2.5	-6.5	15.6	-18.5	0.3
CCOc1ccc(NC(=O)/C(C#N)=C\c2ccc(N3CCCC3)c(C)c2)cc1	-136.3	-3.6	-52.4	72.0*	x	1.8
COc1ccc(-c2cn3nc4c(nc3n2)CCCC4)cc1	-11.2	-2.8	-20.4	8.7	96.1*	5.8
CCSC(=O)N=Nc1ccc(O)cc1	6.9	-6.1	-7.3	-0.2	x	-3.0
O=C1Nc2ccc3sc4ccccc4c3c2C1=O	1.2	x	x	x	57.8*	x
O=C(CSc1nnc(-c2ccco2)c(-c2ccco2)n1)Nc1ccccc1	157.4*	-0.8	1.4	-5.6	22.8	6.2
CC(C)OC(=O)c1c2c(n3ccccc13)C(=O)c1ccccc1C2=O	-2.5	u	-15.5	19.4	87.6*	24.7
O=C(NCCCn1ccnc1)c1ccc2c(c1)OCCO2	13.5	-2.0	9.7	0.6	90.2*	1.0
CCCn1c(SCCc2ccccc2)nc2c1c(=O)[nH]c(=O)n2C	-11.3	0.3	-3.6	-3.1	115.0*	-0.8
O=c1oc2cc(O)ccc2cc1-c1nc2c(s1)CCc1ccccc1-2	x	-1.8	i	897.4*	126.6*	16.0
COc1ccc(/C=C/C(=O)c2ccc3c(c2)OCO3)c(OC)c1	-5.4	2.9	-14.0	-3.2	-11.4	0.6
Cc1cccc2c3nc4ccccc4nc3n(CCCN3C(=O)c4ccccc4C3=O)c12	10.4	-2.3	-11.2	-2.5	83.0*	-0.1
CC(C)(C)NC(=O)c1ccc(C(=O)NC(C)(C)C)cc1	x	x	x	x	-13.4	x
N#C/C(=C\C1=C(N2CCOCC2)C(=C/c2cccc([N+](=O)[O-])c2)/CC1)C(=O)Nc1ccccc1F	-20.6	-3.4	1.6	6.1	85.8*	1.3

Compound activity (PubChem BioAssay)
